Assay outcomes from PubChem BioAssay.
hcDAF12 agonist: activates DAF-12 receptor from parasite H. contortus; HEK293 hcDAF-12 lit1-tk-luc reporter, luminescence; 0% DMSO, 100% Δ7-dafachronic acid; activation, % at 6.8 µM; 370,000 compounds, 1.4% hits; AID 652067;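 active = activation above the mean of all tested compounds plus 3 SD, cut at about 5.5% in these data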;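 also: 100% = response to 3 µM Δ7-dafachronic acid high control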
ssDAF-12 act: activates DAF-12 receptor from parasite S. stercoralis | HEK293 ssDAF-12/GRIP1 lit1-tk-luc reporter, luminescence; % of 3 µM dafachronic acid response | 370,000 compounds, 1% hits | activation, % at 6.8 µM;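 active = activation above the mean over all tested compounds plus 3 SD, cut at about 0.9% in these data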;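 also: 0% = DMSO-only wells and 100% = 3 µM delta7-dafachronic acid wells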
DAX1 inh-1: DAX1 (NR0B1) inhibition, primary screen. HEK293T StAR-luciferase reporter, SF-1/DAX-1 repression relief. 370,000 compounds, 1.1% hits. inhibition, % at 6.8 µM;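 active = inhibition above the mean over all tested compounds plus 3 SD, cut at about 3.6% in these data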;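 also: 0% = DAX-1 cells with DMSO and 100% = cells lacking DAX-1 with DMSO; higher inhibition means more luminescence from relief of DAX-1 repression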
DAX1 inh-2: inhibitors of human orphan nuclear receptor DAX1 (NR0B1) | P51843 | HEK293 Gal4-DAX1 luciferase reporter, luminescence | inhibition, % at 6.75 µM | 340,000 compounds, 0.99% hits | AID 504766;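 active = inhibition above the mean over all tested compounds plus 3 SD, cut at about 4.2% in these data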;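 also: 0% = DAX1-transfected cells with DMSO and 100% = empty-vector control cells with DMSO; inhibition shows as a rise in luminescence from relieved DAX1 repression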
SMARCA2 activ: SMARCA2 function activation, primary screen | MG213 cells, MMTV-luciferase reporter, dexamethasone, overnight | activation, % at 9.1 µM | 370,000 compounds, 1% hits; in the data active = activation above about 7.8%;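 also: 0% = vehicle wells and 100% = reference activator wells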
hgDAF12 agonist: hgDAF-12 agonism, primary luciferase screen; HEK293 GAL4-hgDAF12 UAS-luciferase reporter, agonist luminescence; normalized to butyrate control; activation, % at 6.8 µM; 370,000 compounds, 1.8% hits;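 active = activation above a cutoff set at the mean of all screened compounds plus 3 SD, cut at about 10% in these data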;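 also: 0% = DMSO wells and 100% = sodium butyrate wells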
hgDAF12 ag: hgDAF-12 agonism, confirmation assay; AID 743050; 3,300 compounds, 80% hits; activation, % at 6.8 µM; HEK293 GAL4-hgDAF12 luciferase reporter, agonist mode; percent of butyrate response; shares compounds with hgDAF12 agonist;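 active = mean activation over triplicate wells above the hit cutoff derived from the earlier primary screen, cut at about 11% in these data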;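 also: 0% = DMSO low control and 100% = 2 mM sodium butyrate high control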
LXRb DAF12 ctr: counter-screen for DAF-12 agonists: agonists of human LXR-beta; 3,300 tested, under 10 active; HEK293 Gal4-LXR luciferase reporter, 24 h; shares compounds with hgDAF12 agonist; activation, % at 6.8 µM;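 active = mean activation of the triplicate above a set limit carried over from the primary screen, none filed active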
Target sequence (P55055 whole entry, looked up, the tested form may be a part): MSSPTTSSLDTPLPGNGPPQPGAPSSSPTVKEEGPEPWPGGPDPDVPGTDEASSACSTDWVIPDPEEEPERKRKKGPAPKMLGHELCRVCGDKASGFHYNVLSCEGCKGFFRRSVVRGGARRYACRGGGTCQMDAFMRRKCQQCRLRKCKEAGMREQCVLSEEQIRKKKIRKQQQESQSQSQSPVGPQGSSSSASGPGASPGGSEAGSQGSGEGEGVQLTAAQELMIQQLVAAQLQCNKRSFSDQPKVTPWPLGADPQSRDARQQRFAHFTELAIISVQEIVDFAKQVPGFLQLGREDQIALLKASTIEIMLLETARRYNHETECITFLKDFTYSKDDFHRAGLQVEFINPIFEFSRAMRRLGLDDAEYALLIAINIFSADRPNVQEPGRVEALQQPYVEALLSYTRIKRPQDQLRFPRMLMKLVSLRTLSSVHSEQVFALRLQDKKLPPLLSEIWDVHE
Numbers without * were called inactive; . = no result given. Shown are actives, neighbours in structure and some others; about 4.8% of the full set was active somewhere.

SMILES	hcDAF12 agonist	ssDAF-12 act	DAX1 inh-1	DAX1 inh-2	SMARCA2 activ	hgDAF12 agonist	hgDAF12 ag	LXRb DAF12 ctr
Cc1ccc(-c2nc3cccnc3s2)cc1NS(C)(=O)=O	6.4*	-0.1	2.8	1.2	3.0	14.2*	7.3	0.3
COc1cc(/C=C/C(=O)NC(=O)c2ccccc2O)ccc1OC(C)=O	4.8	-0.3	2.0	3.4	5.5	14.8*	6.4	0.3
C/C(=N\Nc1nccnc1Cl)c1ccc(O)cc1	6.5*	0.8	2.0	0.3	6.9	16.3*	11.0*	0.4
O=C(Cn1nnc(-c2ccncc2)n1)Nc1ccc(Cl)cc1	-3.1	-0.8	-0.7	.	-5.9	1.1	.	.
COC(=O)[C@]12C[C@H](CC(=O)NCc3ccccc3)C(=O)N(Cc3ccccc3)C1=C[C@H](C(C)C)O[C@@H]2C1CC1	0.1	-0.5	0.4	.	-5.8	0.4	.	.
Cc1cc2c(c(=O)o1)[C@@]1(C(=O)N(c3ccccc3)c3ccccc31)C1=C(CCCC1=O)O2	-2.3	-0.7	-1.1	.	-4.5	2.5	.	.
O=C(Nc1ccc(N2CCCCC2)cc1)C(Cl)c1ccccc1 (stereo unspecified)	5.4	0.5	0.7	2.7	4.4	19.2*	8.5	0.4
CN(C)/C=C1/N=C(c2ccccc2)OC1=O	-0.7	-0.7	-1.1	0.6	2.8	0.1	.	.
COc1ccc(-c2cc3ccccc3n2CC(O)Cn2nc(C)cc2C)cc1 (stereo unspecified)	-0.4	-0.6	-0.7	-1.5	2.0	-0.8	.	.
c1cc2c(cc1-c1csc(NNC3=NCCCCC3)n1)OCCO2	1.1	-0.5	1.9	.	-1.4	14.9*	2.8	0.3
CC(C)c1ccc(OCc2cccc(C(=O)N/N=C/c3cccnc3)c2)cc1	3.6	0.8	3.9*	-5.7	4.6	21.1*	18.3*	0.9
CSc1cccc(NC(=O)/C=C/c2ccccc2)c1	0.8	-0.2	1.1	0.8	1.1	10.0	.	.
Cc1ncoc1C(=O)N1CCc2c([nH]c3ccccc23)C1c1ccccc1F (stereo unspecified)	3.4	0.4	0.6	-0.9	-0.4	16.1*	2.5	0.0
Cc1cccc(C(=O)Nc2sc3c(c2C#N)CCCCC3)c1	3.2	-0.4	2.2	2.6	7.5	14.9*	16.7*	1.0
C[C@H](O)[C@@H]1CN2CCc3ccc(N4CCOCC4)cc3[C@@H]2C[C@@H]1N(C)C(=S)NCCc1ccccc1	-2.3	-1.1	-1.3	.	0.7	0.6	.	.
COC(=O)C1CN(Cc2ccc(OC)cc2)CCS(=O)(=O)N1Cc1ccc(C)cc1 (stereo unspecified)	-1.8	-2.1	-1.7	.	-1.7	-3.0	.	.
S=C(NCCCN1CCOCC1)Nc1ccc(-c2nc3ccccc3[nH]2)cc1	-1.9	-1.7	-2.0	0.5	2.4	1.7	.	.
C=C(C)C1CC=C(C)/C(=N/NC(=O)c2ccoc2C)C1 (stereo unspecified)	5.9*	-0.2	4.3*	2.8	1.8	20.0*	0.6	0.1
COc1ccc(/C=C/C(=O)Nc2ccccc2)cc1OC	1.9	-0.5	3.5	0.2	2.1	17.3*	9.6	0.2
Cc1ccc(NC(=O)c2cncc(Br)c2)c(O)c1	6.2*	0.3	2.6	2.3	6.7	15.6*	16.8*	0.3
Nn1c(SCC(=O)Nc2cccc3ccccc23)nnc1-c1cc(-c2ccc(Cl)cc2)n[nH]1	2.0	-0.4	-0.1	.	-2.3	-1.9	.	.
COC(=O)[C@]12C[C@H](CC(=O)NCC3CCCCC3)C(=O)N(Cc3cccc4ccccc34)C1=C[C@H](C(C)C)O[C@@H]2C1CC1	-1.2	-0.5	0.1	.	-1.5	5.2	.	.
COC(=O)CCC1NC(=O)C(Cc2c[nH]c3ccccc23)NC(=O)C2CC(=O)OC(C)C(NC(=O)C(C)NC(=O)C3CCCN3C(=O)C3CCCN3C(=O)C(C)NC(C)=O)C(=O)NC(CC(C)C)C(=O)NC(CCCCNC(=O)CCC(C(=O)NC(Cc3ccc(O)cc3)C(=O)O)NC1=O)C(=O)NC(Cc1c[nH]c3ccccc13)C(=O)N1CCCC1C(=O)NC(CO)C(=O)N2 (stereo unspecified)	-2.5	-1.6	-4.1	.	-5.7	1.2	.	.
CCc1sc(C(=O)Nc2ncccc2C)cc1C	1.1	0.2	0.6	-0.4	-2.0	1.0	.	.
Oc1ccc(O)c(Cc2nc3ccccc3s2)c1	1.4	-1.1	-2.1	-0.9	-2.1	-2.2	.	.
Cc1ccc(N2CC(C(=O)Nc3nnc(SCc4ccccn4)s3)CC2=O)cc1 (stereo unspecified)	-0.4	-1.1	-0.3	0.5	0.1	-1.5	.	.
